Test results reported in the supplement of paper PMC9262897, “Low-cost anti-mycobacterial drug discovery using engineered E. coli” (Nature Communications, 2022).
Where a name gives a salt, the structure may show the parent alone. ± gives the standard deviation of the averaged measurements.

System: E. coli TESEC Mtb Alr
Assay: growth (OD600 after 10 h); higher = more growth (less inhibition)
Conditions: compound 0.1 mM
Description: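 TESEC Mtb Alr E. coli, or the Alr+ wild-type control, in 384-well plates with Prestwick library compounds at 0.1 mM and 1% DMSO, across arabinose induction levels of 1E3 to 1E7 nM. Growth is read as OD600 after 10 h at 37 °C in triplicate biological replicates.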

[1] = arabinose 1000 nM, raw OD600 reference: median of DMSO wells 0.294, cell-free background 0.041
[2] = arabinose 10000 nM, raw OD600 reference: median of DMSO wells 0.264, cell-free background 0.041
[3] = arabinose 100000 nM, raw OD600 reference: median of DMSO wells 0.201, cell-free background 0.041
[4] = arabinose 1000000 nM, raw OD600 reference: median of DMSO wells 0.193, cell-free background 0.041
[5] = arabinose 10000000 nM, raw OD600 reference: median of DMSO wells 0.146, cell-free background 0.041

| Compound | growth [1] | growth [2] | growth [3] | growth [4] | growth [5] |
| --- | --- | --- | --- | --- | --- |
| Clc1ccc(Cn2c(CN3CCCC3)nc3ccccc32)cc1 [Clemizole hydrochloride] | 0.0807 ± 0.029 | 0.0496 ± 0.00062 | 0.106 ± 0.049 | 0.0465 ± 0.0005 | 0.06017 ± 0.00057 |
| CC(=O)Oc1ccccc1C(=O)O [Acetylsalicylic acid] | 0.2936 ± 0.0015 | 0.292 ± 0.014 | 0.202 ± 0.019 | 0.19 ± 0.01 | 0.147 ± 0.0031 |
| C[C@@H]1[C@H](O)[C@@H](C)/C=C/C=C/C=C/C=C/C=C/C=C/C=C/[C@H](O[C@@H]2O[C@H](C)[C@@H](O)[C@H](N)[C@@H]2O)C[C@@H]2O[C@](O)(C[C@@H](O)C[C@@H](O)[C@H](O)CC[C@@H](O)C[C@@H](O)CC(=O)O[C@H]1C)C[C@H](O)[C@H]2C(=O)O [Amphotericin B] | 0.33 ± 0.0067 | 0.27 ± 0.0035 | 0.345 ± 0.0081 | 0.182 ± 0.0098 | 0.261 ± 0.0027 |
| CC(C)NC[C@H](O)COc1ccc(CC(N)=O)cc1 [(S)-(-)-Atenolol] | 0.288 ± 0.016 | 0.2708 ± 0.0025 | 0.214 ± 0.04 | 0.184 ± 0.0026 | 0.1491 ± 0.0014 |
| CCOc1ccc2nc(S(N)(=O)=O)sc2c1 [Ethoxzolamide] | 0.247 ± 0.0061 | 0.227 ± 0.0027 | 0.177 ± 0.024 | 0.134 ± 0.0057 | 0.122 ± 0.0034 |
| CCCCOc1cc(C(=O)OCCN(CC)CC)ccc1N [Benoxinate hydrochloride] | 0.256 ± 0.016 | 0.25 ± 0.0055 | 0.177 ± 0.015 | 0.1482 ± 0.00091 | 0.143 ± 0.0029 |
| Cc1ccc2c(c1)c1c3n2CCNC3CCC1 (stereo not given) [Pirlindole mesylate] | 0.252 ± 0.0064 | 0.262 ± 0.0058 | 0.182 ± 0.022 | 0.148 ± 0.003 | 0.165 ± 0.011 |
| CC(=O)OCC(=O)[C@@]1(O)CC[C@H]2[C@@H]3CCC4=CC(=O)CC[C@]4(C)[C@H]3[C@@H](O)C[C@@]21C [Cortisol acetate] | 0.297 ± 0.016 | 0.237 ± 0.0043 | 0.184 ± 0.018 | 0.151 ± 0.0056 | 0.141 ± 0.0061 |
